PubChem BioAssay (NCATS)
Results filed as inconclusive are left out. Calls of active or inactive are those of the source. The call rests on the fitted dose curve; in most records, active means well fitted curve in the direction sought with a large enough effect; inconclusive means small, poorly fitted or top-dose-only effect, or another doubt; inactive means no such curve, though single readings can be large; an effect the other way counts as inactive or inconclusive.

Tests used:
KB-3-1 = test: Cytotoxic Profiling of Annotated Libraries Using Quantitative High-Throughput Screening (AID 1296008); conditions: Five cell lines viability, CellTiter-Glo ATP luminescence, 48-72 h; max response: stronger effect = lower value; further: nearly all actives have a fitted effect of over 60% in size; on max response: on the % scale 0 is the no-effect control and ±100 the full control effect
In short: (§1)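 Compounds were pin-transferred onto cells and incubated 48 or 72 hr at 37 degree Celsius, 95% humidity. CellTiter-Glo was added, plates sat 10 min at room temperature, then ATP-coupled luminescence was imaged as the viability read-out.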

NIH3T3 [1] = test: as above; conditions: Five cell lines viability, CellTiter-Glo ATP luminescence, 48-72 h; max response: stronger effect = lower value
In short: as §1

HEK293T [2] = test: qHTS assay to identify novel small-molecules to repurpose for Merkel cell carcinoma treatment (AID 1296009); conditions: MCC and control cell lines, CellTiter-Glo viability, 72 h; series mostly up to 44.8 µM; further: nearly all actives have a fitted effect of over 60% in size
In short: (§2)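 Cells exposed to NPC (8-point) and MIPE (11-point) compound dilutions for 72 hr at 37 degree celsius; viability read by CellTiter-Glo luminescence, normalized to no-cell and DMSO in-plate controls.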

NIH3T3 [3] = test: as above; conditions: MCC and control cell lines, CellTiter-Glo viability, 72 h; at 44.8 µM (top of the series) unless noted
In short: as §2

C33A = test: Primary qHTS to identify gynecologic anti-cancer compounds using libraries of approved drugs and bioactive compounds (AID 1345084); conditions: Gynecologic cancer cell panel viability, ATPlite luminescence, 48 h; series mostly up to 57.5 µM; further: on the % scale 0 is the no-effect control and ±100 the full control effect; nearly all actives have a fitted effect of over 55% in size
In short: (§3)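 ATP-based viability (ATPlite), 1,000 cells/well, 16 h pre-incubation, 48 h compound at 37 C, 5% CO2, 15 min RT before read.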

CAOV3 = test: as above; conditions: Gynecologic cancer cell panel viability, ATPlite luminescence, 48 h; series mostly up to 57.5 µM
In short: as §3

CASKI = test: as above; conditions: Gynecologic cancer cell panel viability, ATPlite luminescence, 48 h; series mostly up to 57.5 µM
In short: as §3

Es-2 = test: as above; conditions: Gynecologic cancer cell panel viability, ATPlite luminescence, 48 h; series mostly up to 57.5 µM
In short: as §3

HeLa = test: as above; conditions: Gynecologic cancer cell panel viability, ATPlite luminescence, 48 h; series mostly up to 57.5 µM
In short: as §3

Hek293T [4] = test: as above; conditions: Gynecologic cancer cell panel viability, ATPlite luminescence, 48 h, control line for the selectivity index; series mostly up to 57.5 µM
In short: as §3

JEG-3 = test: as above; conditions: Gynecologic cancer cell panel viability, ATPlite luminescence, 48 h; series mostly up to 57.5 µM
In short: as §3

OV90 = test: as above; conditions: Gynecologic cancer cell panel viability, ATPlite luminescence, 48 h; series mostly up to 57.5 µM
In short: as §3

PA-1 = test: as above; conditions: Gynecologic cancer cell panel viability, ATPlite luminescence, 48 h; series mostly up to 57.5 µM
In short: as §3

O=C1NCc2nc3ccccc3c(=O)n2C1Cc1c[nH]c2ccccc12 (stereo unspecified)
inactive: max response (KB-3-1) 3.31% | outcome (NIH3T3 [1]) | Potency (HEK293T [2]) | outcome (NIH3T3 [3]) | Potency (C33A) | Potency (CAOV3) | Potency (CASKI) | Potency (Es-2) | Potency (HeLa) | Potency (Hek293T [4]) | Potency (JEG-3) | Potency (OV90) | Potency (PA-1)

CCC(NC(=O)CC(NC(=O)C(CO)NC(=O)C(CC)NC(=O)c1ccc[nH]1)c1ccccc1)C(=O)O (stereo unspecified)
inactive: outcome (KB-3-1) | outcome (NIH3T3 [1]) | Potency (HEK293T [2]) | outcome (NIH3T3 [3]) inactive [at 17.4 µM] | Potency (C33A) | Potency (CAOV3) | Potency (CASKI) | Potency (Es-2) | Potency (HeLa) | Potency (Hek293T [4]) | Potency (JEG-3) | Potency (OV90) | Potency (PA-1)

COC1C2=C(COC2=O)C2(C)CCCC(C)(CO)C2C1OC(=O)c1ccccc1 (stereo unspecified)
inactive: outcome (KB-3-1) | outcome (NIH3T3 [1]) | Potency (HEK293T [2]) | outcome (NIH3T3 [3]) inactive [at 17.4 µM] | Potency (C33A) | Potency (CASKI) | Potency (Es-2) | Potency (HeLa) | Potency (Hek293T [4]) | Potency (JEG-3) | Potency (OV90) | Potency (PA-1)

CCN(c1cc(C#CCN2CCOCC2)cc(C(=O)NCc2c(C)cc(C)[nH]c2=O)c1C)C1CCC(N(C)CCOC)CC1 (stereo unspecified)
inactive: outcome (KB-3-1) | outcome (NIH3T3 [1]) | Potency (HEK293T [2]) | outcome (NIH3T3 [3]) | Potency (C33A) | Potency (CASKI) | Potency (Es-2) | Potency (HeLa) | Potency (Hek293T [4]) | Potency (JEG-3) | Potency (OV90) | Potency (PA-1)

C=C1CCC2C(C)(COC3OC(COC(=O)CC(=O)O)C(O)C(O)C3O)CCCC2(C)C1CCC1=CCOC1=O (stereo unspecified)
inactive: outcome (KB-3-1) | outcome (NIH3T3 [1]) | Potency (HEK293T [2]) | outcome (NIH3T3 [3]) inactive [at 17.4 µM] | Potency (C33A) | Potency (CAOV3) | Potency (CASKI) | Potency (Es-2) | Potency (HeLa) | Potency (Hek293T [4]) | Potency (JEG-3) | Potency (OV90) | Potency (PA-1)

C=Cc1cc(O)cc2nc(-c3ccc(O)c(F)c3)oc12
inactive: outcome (KB-3-1) | outcome (NIH3T3 [1]) | Potency (HEK293T [2]) | outcome (NIH3T3 [3]) | Potency (C33A) | Potency (CAOV3) | Potency (CASKI) | Potency (Es-2) | Potency (HeLa) | Potency (Hek293T [4]) | Potency (JEG-3) | Potency (PA-1)

C=C1CCC2C(C)(C(=O)O)CC(O)CC2(C)C1CC/C(C)=C/C(=O)O (stereo unspecified)
inactive: max response (KB-3-1) 5.42% | outcome (NIH3T3 [1]) | Potency (HEK293T [2]) | outcome (NIH3T3 [3]) | Potency (C33A) | Potency (CAOV3) | Potency (CASKI) | Potency (Es-2) | Potency (HeLa) | Potency (Hek293T [4]) | Potency (JEG-3) | Potency (OV90) | Potency (PA-1)

COc1cc(/C=C/C(=O)O[C@H]2[C@H](O)[C@@H](CO)O[C@@]2(CO)O[C@H]2O[C@H](COC(=O)c3ccc(O)cc3)[C@@H](O)[C@H](O)[C@H]2O)cc(OC)c1OC
inactive: max response (KB-3-1) 3.54% | outcome (NIH3T3 [1]) | Potency (HEK293T [2]) | outcome (NIH3T3 [3]) inactive [at 17.4 µM] | Potency (C33A) | Potency (CASKI) | Potency (Es-2) | Potency (HeLa) | Potency (Hek293T [4]) | Potency (JEG-3) | Potency (OV90) | Potency (PA-1)

CC(/C=C/C1(O)C(C)CC(O)CC1(C)C)OC1OC(CO)C(O)C(O)C1O (stereo unspecified)
inactive: outcome (KB-3-1) | outcome (NIH3T3 [1]) | Potency (HEK293T [2]) | outcome (NIH3T3 [3]) | Potency (C33A) | Potency (CAOV3) | Potency (CASKI) | Potency (Es-2) | Potency (HeLa) | Potency (Hek293T [4]) | Potency (JEG-3) | Potency (OV90) | Potency (PA-1)

CO[C@@]12CC3[C@@H]([C@@H](O)[C@@H](OC(C)=O)C4[C@](C)(COC(C)=O)CCC[C@]34C)[C@@H](C)C1=CC(=O)O2 (stereo partly specified)
inactive: outcome (KB-3-1) | outcome (NIH3T3 [1]) | Potency (HEK293T [2]) | outcome (NIH3T3 [3]) inactive [at 17.4 µM] | Potency (C33A) | Potency (CAOV3) | Potency (CASKI) | Potency (Es-2) | Potency (HeLa) | Potency (Hek293T [4]) | Potency (JEG-3) | Potency (OV90) | Potency (PA-1)

CC1=CCC2C(C)(CO)CCCC2(C)C1CC12OC1C(O)C(CO)=CC2O (stereo unspecified)
inactive: outcome (KB-3-1) | outcome (NIH3T3 [1]) | Potency (HEK293T [2]) | outcome (NIH3T3 [3]) | Potency (C33A) | Potency (CASKI) | Potency (Es-2) | Potency (HeLa) | Potency (Hek293T [4]) | Potency (JEG-3) | Potency (OV90) | Potency (PA-1)

C=CC(C)(C)C1(CC2NC(=O)C3CCCN3C2=O)C(=O)Nc2cc3c(cc21)C=CC(C)(C)O3 (stereo unspecified)
inactive: max response (KB-3-1) 2.09% | outcome (NIH3T3 [1]) | Potency (HEK293T [2]) | outcome (NIH3T3 [3]) inactive [at 17.4 µM] | Potency (C33A) | Potency (CAOV3) | Potency (CASKI) | Potency (Es-2) | Potency (HeLa) | Potency (Hek293T [4]) | Potency (JEG-3) | Potency (OV90) | Potency (PA-1)

C[C@@H](Nc1cc(NS(=O)(=O)N2CCC2)nc(SCc2cccc(F)c2F)n1)[C@@H](O)CO
inactive: max response (KB-3-1) -2.77% | outcome (NIH3T3 [1]) | Potency (HEK293T [2]) | outcome (NIH3T3 [3]) | Potency (C33A) | Potency (CAOV3) | Potency (CASKI) | Potency (Es-2) | Potency (HeLa) | Potency (Hek293T [4]) | Potency (JEG-3) | Potency (OV90) | Potency (PA-1)

O=C(O)c1cnn(-c2nc3cc(OC(F)(F)F)c(Cl)cc3[nH]2)c1
inactive: max response (KB-3-1) 4.77% | outcome (NIH3T3 [1]) | Potency (HEK293T [2]) | outcome (NIH3T3 [3]) | Potency (C33A) | Potency (CAOV3) | Potency (Es-2) | Potency (HeLa) | Potency (Hek293T [4]) | Potency (JEG-3) | Potency (OV90) | Potency (PA-1)
